The text below walks through data of PubChem BioAssay AID488969 (Vanderbilt High Throughput Screening Facility, 2010).

The full ranking holds about 110,000 compounds; the median of “z-score” is about -0.1, and the highest 2% start at about 2. The entries come from a sample that favours the highest values as a whole. The source made the active and inactive calls.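 How the source made its calls: active means z-score in the third read window above 3 or below -3; inactive means the rest.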

The target in this assay is Metabotropic glutamate receptor 8 (Rattus norvegicus) (UniProt P70579). The assay can be described thus: rat mGluR8 modulators via GIRK flux, primary screen, cell-based, thallium flux, HTS (AID 488969). The settings on record: HEK293 rat mGluR8, GIRK (G protein-gated inwardly rectifying potassium channel) thallium flux, FluoZin2; at 10 µM; stronger effect = higher value; submaximal glutamate (EC20) added with thallium.
Metabotropic glutamate receptor 8 (Rattus norvegicus), sequence (P70579 whole entry, looked up): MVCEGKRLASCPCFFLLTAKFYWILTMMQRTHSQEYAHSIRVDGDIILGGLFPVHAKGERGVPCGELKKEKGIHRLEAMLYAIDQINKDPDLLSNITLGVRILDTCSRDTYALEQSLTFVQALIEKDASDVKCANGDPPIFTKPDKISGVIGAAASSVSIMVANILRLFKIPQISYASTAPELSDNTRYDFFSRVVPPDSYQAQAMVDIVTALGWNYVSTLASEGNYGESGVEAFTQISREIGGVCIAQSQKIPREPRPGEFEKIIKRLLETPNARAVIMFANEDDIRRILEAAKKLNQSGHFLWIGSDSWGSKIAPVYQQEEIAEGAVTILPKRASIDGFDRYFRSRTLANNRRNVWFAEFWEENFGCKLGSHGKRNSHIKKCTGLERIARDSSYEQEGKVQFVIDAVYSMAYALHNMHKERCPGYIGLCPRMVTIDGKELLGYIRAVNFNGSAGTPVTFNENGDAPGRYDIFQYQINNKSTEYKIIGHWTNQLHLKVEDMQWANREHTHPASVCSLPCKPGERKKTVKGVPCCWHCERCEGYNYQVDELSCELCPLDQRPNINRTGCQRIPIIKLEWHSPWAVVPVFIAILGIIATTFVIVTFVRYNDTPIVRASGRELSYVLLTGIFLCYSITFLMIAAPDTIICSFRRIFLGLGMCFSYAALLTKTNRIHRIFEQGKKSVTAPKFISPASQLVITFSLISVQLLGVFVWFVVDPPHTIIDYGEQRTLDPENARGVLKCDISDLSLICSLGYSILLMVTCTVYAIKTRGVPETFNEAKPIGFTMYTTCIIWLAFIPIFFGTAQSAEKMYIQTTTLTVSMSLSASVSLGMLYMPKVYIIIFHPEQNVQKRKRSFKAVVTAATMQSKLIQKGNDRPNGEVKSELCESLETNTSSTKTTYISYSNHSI
`O=C(Nc1cccc(C(=O)N2CCCC2)c1)c1ccccc1Cl`: the z-score is -0.0275.
On to `CCOc1ccc(CNc2ncnc(N)n2)cc1`, for which the z-score was found to be -0.398.
Under `CCn1cc(S(=O)(=O)CC(=O)Nc2ccc(C)cc2)c2ccccc21` stands -0.393; under `O=C(Cc1csc(Nc2nc(=S)[nH]c3ccccc23)n1)NCc1cccc(Cl)c1`, 6.85 (active).
Under `COc1ccc(CCn2c(C)cc(C(=O)CSc3nnnn3-c3ccccc3)c2C)cc1` stands 0.292; under `C/C(=N/NC(=O)c1ccc(O)cc1)c1cccc([N+](=O)[O-])c1`, -0.369.
As for `COc1ccccc1OCc1ccc(C(=O)NN)cc1`, the z-score was -0.037.
In turn, `Cc1ccc(C(=O)CSc2nc3ccccc3c(=O)n2-c2ccccc2)s1` had a z-score of 0.061.
In the case of `S=C(N/N=C1\C2CN3CCN(C2)CC1(c1ccccc1)C3)Nc1ccccc1`, the z-score worked out at 0.425.
For `Fc1ccc2nc(Nc3nc4c(F)cccc4s3)sc2c1` the value was 4.98 (active); for `CC(C)=CCC/C(C)=C/C=N/NC(=O)c1ccccc1[N+](=O)[O-]`, -0.0423.
The compound `COCCCNC(=O)c1cccc(NC(=O)c2ccccc2)c1` registered a z-score of -0.13.
The compound `Cc1cc(C)cc(-n2c(SC(C)C(=O)NCc3ccc4c(c3)OCO4)nc3ccccc3c2=O)c1` (centres undefined) gave a z-score of -0.19.
Turning to `COc1ccc(C(=O)NCc2ccccc2)cc1Br`, the z-score was -0.234.
The compound `CCN(c1ccccc1)S(=O)(=O)c1ccc(C(=O)Oc2ccc(C(C)=O)cc2)cc1` displayed a z-score of -0.819.
The compound `O=C(c1cccc(Br)c1)c1cn(-c2ccccc2)nc1C(=O)c1ccccc1` had a z-score of -0.106.
For `O=C(/C(=C/c1ccc(Cl)cc1)c1nc2ccccc2[nH]1)c1ccccc1`, the z-score turned out to be -0.287.
The compound `CCCCCC(=O)Nc1c(-c2ccc(OC)cc2)c(=O)c2ccccc2n1C` returned a z-score of 0.109.
For `c1ccc(CN2C3=NCCCN3c3ccccc32)cc1`, the z-score amounted to 2.93.
`CCCOC(=O)c1ccc(OCC(O)CN2C(=O)NC(C)(C)C2=O)cc1` (centres undefined) had a z-score of 0.307.
`CSC1=N/C(=C\c2ccc(Br)o2)C(=O)S1`: the z-score was 3.73 (active).
`COc1ccc2c(c1)c(N=O)c(O)n2C` showed a z-score of -0.55.
Consider `O=C(OCCN1C(=O)c2cccc3c(N4CCOCC4)ccc(c23)C1=O)c1cc(Cl)cc(Cl)c1`, for which the z-score was 5.23 (active).
Under `CCS(=O)(=O)c1ccc(S(=O)(=O)CC)s1` stands -0.137.
Under `CCN(CC)S(=O)(=O)c1ccc(N2CCOCC2)c(NC(=O)Cc2ccc(Cl)cc2)c1` stands 0.141; under `Cc1cc([N+](=O)[O-])c2[nH]c(C(=O)N/N=C/c3ccccc3C(=O)O)c(-c3ccccc3)c2c1`, -0.455.
`Cc1c(C(=O)NCc2ccccc2)oc2ccc(S(=O)(=O)N3CCC4(CC3)OCCO4)cc12` yielded a z-score of -0.293.
Turning to `Cc1ccc(-c2cnc(NC(=O)CCC(=O)N3CCCCC3)n2C)cc1`, the z-score was 4.3 (active).
As to `Cn1c(=O)oc2cc(S(=O)(=O)NCc3ccccc3)ccc21`, the z-score came out at 0.611.
With `CCCCOC(=O)c1ccc(NC(=O)c2nn(C)cc2Br)cc1`, the z-score amounted to -0.112.
With `COc1ccc2[nH]c(C)c(C(=O)CN3CCOCC3)c2c1`, the z-score came to 0.0884.
Consider `O=C(CCn1cccc1)Nc1cc(F)ccc1F`, for which the z-score is -0.224.
The compound `Cn1cccc1Cc1nnc(SCC(=O)N2CCN(c3ccccc3)CC2)n1-c1ccc(F)cc1` gave a z-score of -0.223.
In turn, `Cc1cc(C)n(C(=O)c2ccc(C)c(F)c2F)n1` came in with a z-score of -0.238.
Compound `Cc1cccc(NC(=O)CN(C)S(=O)(=O)c2cnc[nH]2)c1` had a z-score of 1.6.
The compound `CNC(=O)c1ccc(Oc2ccc(C(=O)NC)cc2)cc1` showed a z-score of -0.0105.
Regarding `CCCC(=O)Nc1sc2c(c1C(=O)OC)C(C(=O)OC)CC2` (centres undefined), the z-score came out at -0.0731.
With `Cc1ccc(CNC(=O)Cc2csc(Nc3nc(=S)[nH]c4ccccc34)n2)cc1`, the z-score is 10.7 (active).
For `Clc1cccc2sc(N3CCOCC3)nc12` the value was 0.0232; for `Cc1ccccc1-c1nc(CN2CCC(C(=O)NCCCN3CCCC3)CC2)c(C)o1`, 2.76.
`O=C(Nc1nc(-c2cc(Cl)sc2Cl)cs1)c1ccc(Br)s1` yielded a z-score of 0.0927.
For `Cc1c(NC(=O)CCC(=O)N2CCCCC2)c(=O)n(-c2ccccc2)n1C` the value was -0.244; for `CCn1c(SCC(=O)Nc2ccccc2OC)nc2ccccc2c1=O`, -0.373; for `COc1cc2c(C(=O)N3CCN(C)CC3)c(C)n(-c3ccccc3)c2cc1Br`, -0.333.
Regarding `CCN(CC)S(=O)(=O)c1cccc(C(=O)N2CC(O)CC2C(=O)OC)c1` (centres undefined), the z-score was -0.00902.
With `CC1CCN(c2ccc(/C=N/n3nnnc3N)cc2[N+](=O)[O-])CC1`, the z-score was 3.58 (active).
The compound `Cc1cccc(NCc2ccccc2O)c1C` registered a z-score of 0.825.
`Cc1ccc(NC(=O)c2ccc(CSc3nnnn3C)cc2)cc1` showed a z-score of -0.174.
For the compound `Cc1ccc(NC(=O)CSc2nccn2Cc2ccccc2)cc1C`, the z-score is -0.465.
`CCOC(=O)c1ccc(NC(=O)c2ccccc2[N+](=O)[O-])cc1` returned a z-score of -0.169.
Turning to `CCN(CC)CCCN1C(=O)c2oc3ccccc3c(=O)c2C1c1cccs1` (centres undefined), the z-score was 13.2 (active).
`COc1cccc(C2C(C#N)=C(N)Oc3c2oc(CO)cc3=O)c1` (centres undefined) gave a z-score of -1.28.
For `Cc1cc(N2CCN(c3nc(N4CCOCC4)nc4ccccc34)CC2)c2ccccc2n1`, the z-score was 0.213.
Turning to `COc1cccc(/C=N/NC(=O)CCn2nnc3ccccc32)c1`, the z-score stood at 2.1.
Consider `Cc1ccc(OCC(=O)Nc2ccc(C)c(S(=O)(=O)N3CCCCC3)c2)c([N+](=O)[O-])n1`, for which the z-score was 6.89 (active).
As to `COc1nnc(-c2ccc(N3CCCCC3)c(NC(=O)C3CCCCC3)c2)c2ccccc12`, the z-score was -0.3.
In turn, `Cn1c(=O)c2c(ncn2CC(=O)Nc2ccccc2)n(C)c1=O` showed a z-score of 0.318.
Turning to `O=C(CCS(=O)(=O)Cc1ccccc1)N1CCc2ccccc2C1`, the z-score amounted to -0.136.
`Cc1ccc(C)c(-n2c(SCC(N)=O)nnc2-c2ccccn2)c1` registered a z-score of -0.142.
In turn, `CCc1cccc(CC)c1NC(=O)CSc1nnc(C(C)C)n1CC` had a z-score of 0.342.
For `COc1cc(OC)c(OC)cc1/C=N/NC(=O)c1ccc(=O)n(C)c1` the value was -0.238.
For `CCC/C=N/NC(=O)c1[nH]c2c([N+](=O)[O-])cccc2c1C` the value was 2.02; for `CCOC(=O)N1CCN(C(=O)CCCn2c(=S)[nH]c3ccc(Br)cc3c2=O)CC1`, 1.24; for `O=C(c1cnn2c(C(F)(F)F)cc(-c3ccccc3)nc12)N1CCCc2ccccc21`, -0.322.
Compound `Cc1ccc(S(=O)(=O)N2CCN(S(=O)(=O)c3ccc(C)cc3)C2)cc1` returned a z-score of -0.481.
The compound `COc1cc2nc(-c3ccc(Br)o3)oc(=O)c2cc1OC` gave a z-score of -1.58.
Under `Cc1nn(-c2ccccc2)c(N2CCCC2)c1/C=N/NC(=S)Nc1ccccc1C(F)(F)F` stands 0.583.
As for `Cc1ccc(Cl)cc1NC1=NC(=S)N(C(C)C)C12CCCCC2`, the z-score was 0.728.
In turn, `CCN(CC)CC(O)COc1ccc2c(c1)c(C(C)=O)c(C)n2-c1ccccc1` (centres undefined) had a z-score of 2.25.
For `O=C(NO)c1ccc(OC(F)F)cc1` the value was 0.319.
`CCCNC(=O)C/C(C)=N/NC(=O)COc1ccc(C)cc1Br` yielded a z-score of -0.101.
For `COc1nc(-c2ccccc2)cc(-c2ccccc2)n1`, the z-score was 2.45.
Under `Cc1c(N=C2SCC(=O)N2/N=C/c2ccccc2)c(=O)n(-c2ccccc2)n1C` stands -0.023.
`CCOC(=O)c1cccc(NS(=O)(=O)c2c(C)[nH]c(=O)[nH]c2=O)c1` showed a z-score of -0.0134.
`S=c1[nH]nc(-c2ccccc2)n1/N=C/c1cccs1` came in with a z-score of 0.587.
For `O=C(Nc1nc2ccccc2s1)C1CC(=O)N(c2ccc(Br)cc2)C1` (centres undefined) the value was 0.374; for `O=C(Nc1nnc(-c2ccc(Cl)cc2)o1)c1cccc(N2C(=O)CCC2=O)c1`, 3.29 (active); for `Cc1ccc(N(CC(=O)NCc2cccnc2)S(C)(=O)=O)cc1C`, 0.196.
Compound `CSc1nccc(Oc2ccc(C#N)cc2)n1` displayed a z-score of -0.172.
